Reference: PubChem BioAssay (NCATS)
Values joined by “and” are separate entries in the source; they are usually repeats but may differ in a detail not shown here. Identical values can stand only once. Records with an inconclusive call do not appear. Where a structure was tested more than once in an assay, its records may differ in their call. Active and inactive are the calls of the source. Unless noted, the call rests on the fitted dose curve.

Legend:
[1] = Cell Viability - NIH 3T3 (AID 541; active means well fitted curve in the direction sought with a large enough effect; an effect the other way counts as inactive or inconclusive;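 further: plate controls were DMSO alone for no effect and tamoxifen positive control for full effect; nearly all actives have a fitted effect of over 25% in size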); details: NIH 3T3 cell viability, qHTS; activity change, negative = cytotoxicity: at 92.2 µM (top of the series)
Summary of the method: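 NIH 3T3 mouse embryo fibroblasts (1000 cells/well) were plated in complete medium and treated with compound for 40 hr at 37 °C. Viability was read as intracellular ATP by CellTiter-Glo luminescence; AC50 values came from Hill-equation fits of concentration-response data.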

[2] = Cellular Toxicity (caspase-3) SHSY5Y (AID 657; active means well fitted curve in the direction sought with a large enough effect; an effect the other way counts as inactive or inconclusive)
Summary of the method: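 Luminescent Caspase-Glo 3/7 read-out, 1 hr room temperature, follows 16 hours of compound treatment of SH-SY5Y cells at 37 °C. Normalization: DMSO basal, 10 uM staurosporine as 100%; AC50 values from Hill-equation concentration-response fits.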

[3] = Cell Viability - LYMP2-018 (AID 985; active means well fitted curve in the direction sought with a large enough effect; an effect the other way counts as inactive or inconclusive;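 further: compound exposure lasted 24 hr at 37 °C; plate controls were DMSO only for no effect and tetraoctylammonium bromide at 92 µM for full effect; nearly all actives have a fitted effect of over 50% in size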)
Summary of the method: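 Human lymphoblastoid cells (2500/well) were pre-incubated 5 hr at 37 C, then exposed to compounds for 24 hr at 37 C in complete medium. Viability was read as intracellular ATP by CellTiter-Glo luminescence; AC50 values came from Hill-equation fits.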

[4] = target: Estrogen receptor (Homo sapiens) (UniProt P03372); experiment: qHTS assay for small molecule agonists of estrogen receptor alpha signaling (AID 588514);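 further: 0% = vehicle only and 100% = reference agonist; nearly all actives have a fitted effect of over 70% in size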
Summary of the method: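 ER-alpha-UAS-bla GripTite HEK 293 cells in medium with 2% charcoal/dextran-treated FBS were treated with compound titrations at 37 C for 18 hrs; beta-lactamase reporter read by CCF4 fluorescence after 2 hrs at RT.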

[5] = target: Bile acid receptor (Homo sapiens) (UniProt Q96RI1); experiment: qHTS assay for small molecule antagonists of farnesoid X receptor signaling (AID 588526); further: on the % scale 0 is the no-effect control and ±100 the full control effect
Summary of the method: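 Concentration-response titrations were fitted to the Hill equation for half-maximal inhibition and maximal response, with data normalised to 50 uM chenodeoxycholic acid and DMSO control wells. Cells: FXR-UAS-bla HEK293T, dialyzed FBS.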

[6] = qHTS assay for small molecule agonists of the antioxidant response element (ARE) signaling pathway (AID 651741; active means well fitted activation curve with a large enough effect in the signal ratio; the % refers to the signal ratio; further: potency means the concentration at half of the fitted maximal effect; on activation: % of control where 0% means no effect)
Summary of the method: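 ARE-bla HepG2 cells (beta-lactamase reporter under ARE control) were plated at 2,000 cells/well, preincubated 5 h at 37 C/5% CO2, then treated with DMSO-dissolved compounds for 16 h at 37 C; LiveBLAzer B/G FRET substrate added, fluorescence read after 2 h at room temperature.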

[7] = qHTS assay for small molecule disruptors of the mitochondrial membrane potential - 1 hr assay (AID 651754); further: on the % scale 0 is the no-effect control and ±100 the full control effect; nearly all actives have a fitted effect of over 35% in size
Summary of the method: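 HepG2 cells, attached overnight at 37C, were exposed to compound or DMSO vehicle for 1 hr at 37C, 5% CO2, then stained with Mito-MPS dye for 30 min. Red aggregate versus green monomer fluorescence reports membrane potential.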

[8] = target: Glucocorticoid receptor (Homo sapiens) (UniProt P04150); experiment: qHTS assay for small molecule agonists of glucocorticoid receptor signaling (AID 588532; active means well fitted curve in the direction sought with a large enough effect in the signal ratio, with a control signal flat; the % refers to the signal ratio;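 further: 100% = dexamethasone at 0.1 µM and 0% = DMSO only wells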); details: HeLa MMTV-bla, beta-lactamase ratio, agonist, 18 h; stronger effect = higher value; percent of dexamethasone control, DMSO zero
Summary of the method: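 MMTV-bla HeLa, beta-lactamase reporter; medium with 1% charcoal/dextran-stripped FBS; cpds up to 92 uM, 18 h, 37 C; CCF4 readout 460/530 nm; Hill fit → EC50, efficacy vs 0.1 uM dexamethasone = 100%.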

[9] = target: Glucocorticoid receptor (Homo sapiens) (UniProt P04150); experiment: qHTS assay for small molecule antagonists of glucocorticoid receptor signaling (AID 588533; active means well fitted inhibition curve with a large enough effect in the signal ratio, with a control signal flat, not every such curve was filed as active; the % refers to the signal ratio;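 further: cells stimulated with 2 nM dexamethasone as agonist; on the % scale 0 is the no-effect control and ±100 the full control effect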)
Summary of the method: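 Antagonist-mode qHTS: compound titrations added to GRE-bla HeLa cells, then dexamethasone 2 nM final; 18 h, 37 C. CCF4 FRET fluorescence normalized to dexamethasone and DMSO; IC50 from Hill fit.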

[10] = qHTS assay for small molecule antagonists of peroxisome proliferator-activated receptor delta signaling (AID 588535; active means well fitted inhibition curve with a large enough effect in the signal ratio, with a control signal flat, not every such curve was filed as active; the % refers to the signal ratio;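 on max response: cells co-treated with a PPAR-delta agonist as stimulator during compound exposure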); details: HEK293T PPARd-UAS-bla, beta-lactamase FRET ratio, 18 h; 460 nm channel
Summary of the method: (§1)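 GeneBLAzer PPAR-delta-UAS-bla HEK293T cells in medium with 2% charcoal/dextran FBS were preincubated 5 hrs at 37 C, then given compounds, incubated 18 hrs at 37 C, and read by CCF4 beta-lactamase fluorescence; IC50 from Hill fits.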

[11] = target: Peroxisome proliferator-activated receptor delta (Homo sapiens) (UniProt Q03181); experiment: as above
Summary of the method: as §1

[12] = target: Peroxisome proliferator-activated receptor gamma (Homo sapiens) (UniProt P37231); experiment: qHTS assay for small molecule antagonists of peroxisome proliferator-activated receptor gamma signaling (AID 588537; active means well fitted inhibition curve with a large enough effect in the signal ratio, with a control signal flat, not every such curve was filed as active; the % refers to the signal ratio;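 further: reporter cells co-stimulated with 50 nM rosiglitazone agonist during compound treatment; % of control where 0% means no effect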)
Summary of the method: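 PPAR-gamma-UAS-bla HEK293 cells (3000/well, 1% charcoal/dextran-stripped FBS) were preincubated 6-6.5 h at 37 C, given titrated compounds, then stimulated with 50 nM rosiglitazone for 16 h. Beta-lactamase activity was read with CCF4 dye; IC50 came from Hill fits.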

[13] = Cell Viability - SH-SY5Y (AID 544; active means well fitted curve in the direction sought with a large enough effect; an effect the other way counts as inactive or inconclusive;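 further: 0% = DMSO alone and -100% = 100 µM tamoxifen; nearly all actives have a fitted effect of over 55% in size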)
Summary of the method: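 Human neuroblastoma SH-SY5Y cells (1500/well) in complete medium were exposed to compounds for 40 hr at 37 °C; intracellular ATP was then quantified by CellTiter-Glo luminescence after 20 min at room temperature. AC50 came from Hill-equation concentration-response fits.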

[14] = target: Tumor necrosis factor (Homo sapiens) (UniProt P01375); experiment: qHTS assay to identify small molecules that stimulate Tumor Necrosis Factor-alpha (TNF-alpha) secretion (AID 651757; active means well fitted curve in the direction sought with a large enough effect in the signal ratio; the % refers to the signal ratio; further: 0% is about no effect)
Summary of the method: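 THP-1 cells were exposed to compounds for 17 hrs at 37 C, after which secreted TNF-alpha was measured by homogeneous HTRF (TR-FRET) using cryptate- and XL665-labeled anti-TNF-alpha antibodies, read after 3 hr at room temperature.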

[15] = qHTS assay for small molecule activators of the human pregnane X receptor (PXR) signaling pathway (AID 720659; call rule not given here; further: 0% is about no effect)
[16] = qHTS assay for small molecule agonists of retinoid X receptor alpha signaling (AID 588544); details: HEK293T RXRa-UAS-bla, beta-lactamase reporter, 18 h; 530 nm emission;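 on activation: 0% = DMSO basal wells and 100% = reference agonist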
[17] = target: Retinoic acid receptor RXR-alpha (Homo sapiens) (UniProt P19793); experiment: as above
[18] = target: Cytochrome P450 1A2 (Homo sapiens) (UniProt P05177); experiment: p450-cyp1a2 (AID 410); further: potency means the concentration at half of the fitted maximal effect
Summary of the method: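 Human CYP1A2 (20nM) demethylated Luciferin-ME at its Km (100uM) in 100mM KPO4. After 10 min compound preincubation, NADPH regeneration ran the reaction 60 min at room temperature. Luciferin was read by luminescence, normalized to 57 uM furafylline.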

[19] = target: 3',5'-cyclic-AMP phosphodiesterase 4B (Homo sapiens) (UniProt Q07343); experiment: qHTS Assay for Inhibitors of PDE-IV (AID 607; active means well fitted activation curve with a large enough effect in the main read-out, with a control signal flat, not every such curve was filed as active; further: % of control where 0% means no effect)
Summary of the method: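 HEK293 ACTOne cells with CNG channel (1000/well), endogenous PDE4; membrane potential dye, compounds up to 22.9 uM final. Fluorescence Ex 535/Em 590; RO 20-1724 (100 uM final) as reference.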

[20] = target: Cytochrome P450 2C19 (Homo sapiens) (UniProt P33261); experiment: qHTS Assay for Inhibitors and Substrates of Cytochrome P450 2C19 (AID 899; active means well fitted curve in the direction sought with a large enough effect; an effect the other way counts as inactive or inconclusive; further: nearly all actives have a fitted effect of over 60% in size; further: potency means the concentration at half of the fitted maximal effect)
Summary of the method: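 Human CYP2C19 (5nM) with Luciferin-H EGE at 10uM (its KM) in 50mM KPO4 was preincubated with compound for 10 min at 37C. NADPH regeneration started a 60 min 37C reaction. Luciferin was read by luminescence, normalized to 57uM ketoconazole.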

Sequence of Cytochrome P450 2C19 (Homo sapiens) (P33261 whole entry, looked up): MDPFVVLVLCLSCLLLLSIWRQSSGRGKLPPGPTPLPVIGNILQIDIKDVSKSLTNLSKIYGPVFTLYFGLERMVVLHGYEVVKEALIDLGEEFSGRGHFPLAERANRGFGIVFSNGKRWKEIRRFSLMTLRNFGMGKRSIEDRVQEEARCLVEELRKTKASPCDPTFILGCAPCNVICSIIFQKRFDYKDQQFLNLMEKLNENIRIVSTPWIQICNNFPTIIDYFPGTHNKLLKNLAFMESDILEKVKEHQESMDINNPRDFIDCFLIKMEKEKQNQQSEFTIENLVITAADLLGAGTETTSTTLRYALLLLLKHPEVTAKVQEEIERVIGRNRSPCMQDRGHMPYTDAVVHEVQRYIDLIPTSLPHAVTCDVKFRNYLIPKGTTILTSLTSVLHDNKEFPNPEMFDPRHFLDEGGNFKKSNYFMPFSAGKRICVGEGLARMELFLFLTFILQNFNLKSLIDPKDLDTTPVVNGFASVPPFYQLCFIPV
Sequence of Bile acid receptor (Homo sapiens) (Q96RI1 whole entry, looked up): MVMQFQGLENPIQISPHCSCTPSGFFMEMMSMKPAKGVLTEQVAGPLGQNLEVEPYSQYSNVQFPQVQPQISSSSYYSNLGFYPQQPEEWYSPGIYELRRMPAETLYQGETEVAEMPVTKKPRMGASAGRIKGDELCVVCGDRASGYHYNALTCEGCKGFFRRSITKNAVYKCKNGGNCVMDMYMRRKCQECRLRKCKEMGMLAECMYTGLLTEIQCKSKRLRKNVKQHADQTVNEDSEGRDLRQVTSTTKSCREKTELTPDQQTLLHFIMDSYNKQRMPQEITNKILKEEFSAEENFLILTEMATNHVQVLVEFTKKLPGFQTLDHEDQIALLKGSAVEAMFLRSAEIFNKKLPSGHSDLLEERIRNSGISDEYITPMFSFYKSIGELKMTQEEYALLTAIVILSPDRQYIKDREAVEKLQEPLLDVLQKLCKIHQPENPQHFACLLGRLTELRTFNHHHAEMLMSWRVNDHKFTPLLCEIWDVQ
Sequence of Peroxisome proliferator-activated receptor delta (Homo sapiens) (Q03181 whole entry, looked up): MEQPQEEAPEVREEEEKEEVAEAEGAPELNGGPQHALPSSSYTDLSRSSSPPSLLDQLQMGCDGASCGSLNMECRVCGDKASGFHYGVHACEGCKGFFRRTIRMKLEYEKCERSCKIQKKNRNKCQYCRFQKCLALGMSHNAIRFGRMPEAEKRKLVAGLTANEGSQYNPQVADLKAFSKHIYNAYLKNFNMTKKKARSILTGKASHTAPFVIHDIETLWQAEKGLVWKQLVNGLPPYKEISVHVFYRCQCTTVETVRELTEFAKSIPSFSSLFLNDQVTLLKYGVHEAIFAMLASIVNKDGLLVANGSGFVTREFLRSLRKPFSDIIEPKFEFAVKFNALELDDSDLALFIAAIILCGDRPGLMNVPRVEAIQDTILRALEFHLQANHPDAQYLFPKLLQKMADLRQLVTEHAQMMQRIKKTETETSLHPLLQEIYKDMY
Sequence of 3',5'-cyclic-AMP phosphodiesterase 4B (Homo sapiens) (Q07343 whole entry, looked up): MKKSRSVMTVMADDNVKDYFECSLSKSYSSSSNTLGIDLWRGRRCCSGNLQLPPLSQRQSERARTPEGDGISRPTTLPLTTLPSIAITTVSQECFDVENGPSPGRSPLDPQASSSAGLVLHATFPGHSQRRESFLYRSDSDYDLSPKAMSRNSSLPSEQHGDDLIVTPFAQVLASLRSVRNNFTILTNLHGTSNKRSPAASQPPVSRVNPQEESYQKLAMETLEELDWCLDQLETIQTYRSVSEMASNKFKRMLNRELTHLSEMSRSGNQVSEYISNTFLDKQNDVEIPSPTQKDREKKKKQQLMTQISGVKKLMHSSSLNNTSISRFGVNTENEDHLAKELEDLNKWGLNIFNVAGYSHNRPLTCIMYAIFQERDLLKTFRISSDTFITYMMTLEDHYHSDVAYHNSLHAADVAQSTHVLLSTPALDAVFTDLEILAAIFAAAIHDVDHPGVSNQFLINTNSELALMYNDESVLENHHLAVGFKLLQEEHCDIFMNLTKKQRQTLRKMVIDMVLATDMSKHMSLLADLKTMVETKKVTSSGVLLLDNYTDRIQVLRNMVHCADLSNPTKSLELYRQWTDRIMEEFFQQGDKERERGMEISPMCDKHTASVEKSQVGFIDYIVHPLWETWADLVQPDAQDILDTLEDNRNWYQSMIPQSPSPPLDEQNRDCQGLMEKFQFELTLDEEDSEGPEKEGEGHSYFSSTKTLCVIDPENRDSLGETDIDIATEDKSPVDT
Sequence of Peroxisome proliferator-activated receptor gamma (Homo sapiens) (P37231 whole entry, looked up): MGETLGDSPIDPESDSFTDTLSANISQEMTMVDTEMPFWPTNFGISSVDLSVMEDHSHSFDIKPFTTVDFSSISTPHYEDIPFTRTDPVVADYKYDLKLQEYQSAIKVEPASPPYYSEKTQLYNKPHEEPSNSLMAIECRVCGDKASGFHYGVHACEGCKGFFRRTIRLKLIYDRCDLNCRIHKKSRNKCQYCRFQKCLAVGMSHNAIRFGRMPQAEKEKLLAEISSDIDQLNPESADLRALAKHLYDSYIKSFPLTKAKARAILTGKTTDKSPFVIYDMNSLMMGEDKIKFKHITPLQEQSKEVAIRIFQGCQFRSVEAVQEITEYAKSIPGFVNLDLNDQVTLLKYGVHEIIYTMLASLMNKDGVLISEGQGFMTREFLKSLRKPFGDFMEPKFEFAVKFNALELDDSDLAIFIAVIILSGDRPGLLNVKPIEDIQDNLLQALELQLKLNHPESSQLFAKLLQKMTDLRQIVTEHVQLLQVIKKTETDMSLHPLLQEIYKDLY
Sequence of Cytochrome P450 1A2 (Homo sapiens) (P05177 whole entry, looked up): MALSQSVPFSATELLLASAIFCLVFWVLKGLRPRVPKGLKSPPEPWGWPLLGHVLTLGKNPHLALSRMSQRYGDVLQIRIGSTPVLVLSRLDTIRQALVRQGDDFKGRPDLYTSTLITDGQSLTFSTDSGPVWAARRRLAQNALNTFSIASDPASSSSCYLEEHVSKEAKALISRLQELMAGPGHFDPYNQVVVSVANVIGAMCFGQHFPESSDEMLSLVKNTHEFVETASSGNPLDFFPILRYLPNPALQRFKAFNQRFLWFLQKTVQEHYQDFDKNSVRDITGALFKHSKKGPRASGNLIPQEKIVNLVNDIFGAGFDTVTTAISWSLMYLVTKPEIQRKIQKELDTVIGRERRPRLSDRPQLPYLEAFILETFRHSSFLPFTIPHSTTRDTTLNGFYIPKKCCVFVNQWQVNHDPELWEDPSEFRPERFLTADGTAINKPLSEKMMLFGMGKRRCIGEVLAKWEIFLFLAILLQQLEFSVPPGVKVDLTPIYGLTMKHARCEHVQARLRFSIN
Sequence of Retinoic acid receptor RXR-alpha (Homo sapiens) (P19793 whole entry, looked up): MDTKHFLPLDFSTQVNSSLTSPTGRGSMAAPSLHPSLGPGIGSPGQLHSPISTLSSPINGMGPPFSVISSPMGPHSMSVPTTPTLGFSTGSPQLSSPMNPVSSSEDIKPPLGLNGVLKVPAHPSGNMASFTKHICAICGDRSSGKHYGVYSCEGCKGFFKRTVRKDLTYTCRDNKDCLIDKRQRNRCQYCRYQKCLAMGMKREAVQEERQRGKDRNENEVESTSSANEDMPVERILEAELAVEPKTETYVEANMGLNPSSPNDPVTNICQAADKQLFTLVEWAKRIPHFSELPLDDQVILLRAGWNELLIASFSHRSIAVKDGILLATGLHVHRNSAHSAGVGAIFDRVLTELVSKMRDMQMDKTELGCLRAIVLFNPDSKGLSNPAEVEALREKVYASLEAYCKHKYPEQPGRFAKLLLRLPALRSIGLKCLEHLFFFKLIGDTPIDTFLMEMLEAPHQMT
Sequence of Tumor necrosis factor (Homo sapiens) (P01375 whole entry, looked up): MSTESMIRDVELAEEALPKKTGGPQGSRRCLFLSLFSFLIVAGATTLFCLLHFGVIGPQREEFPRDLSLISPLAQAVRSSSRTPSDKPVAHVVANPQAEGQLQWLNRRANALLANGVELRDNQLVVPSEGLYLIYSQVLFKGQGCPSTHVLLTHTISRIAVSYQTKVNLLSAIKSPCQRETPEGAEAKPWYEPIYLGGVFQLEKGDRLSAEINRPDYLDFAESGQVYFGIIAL
Sequence of Glucocorticoid receptor (Homo sapiens) (P04150 whole entry, looked up): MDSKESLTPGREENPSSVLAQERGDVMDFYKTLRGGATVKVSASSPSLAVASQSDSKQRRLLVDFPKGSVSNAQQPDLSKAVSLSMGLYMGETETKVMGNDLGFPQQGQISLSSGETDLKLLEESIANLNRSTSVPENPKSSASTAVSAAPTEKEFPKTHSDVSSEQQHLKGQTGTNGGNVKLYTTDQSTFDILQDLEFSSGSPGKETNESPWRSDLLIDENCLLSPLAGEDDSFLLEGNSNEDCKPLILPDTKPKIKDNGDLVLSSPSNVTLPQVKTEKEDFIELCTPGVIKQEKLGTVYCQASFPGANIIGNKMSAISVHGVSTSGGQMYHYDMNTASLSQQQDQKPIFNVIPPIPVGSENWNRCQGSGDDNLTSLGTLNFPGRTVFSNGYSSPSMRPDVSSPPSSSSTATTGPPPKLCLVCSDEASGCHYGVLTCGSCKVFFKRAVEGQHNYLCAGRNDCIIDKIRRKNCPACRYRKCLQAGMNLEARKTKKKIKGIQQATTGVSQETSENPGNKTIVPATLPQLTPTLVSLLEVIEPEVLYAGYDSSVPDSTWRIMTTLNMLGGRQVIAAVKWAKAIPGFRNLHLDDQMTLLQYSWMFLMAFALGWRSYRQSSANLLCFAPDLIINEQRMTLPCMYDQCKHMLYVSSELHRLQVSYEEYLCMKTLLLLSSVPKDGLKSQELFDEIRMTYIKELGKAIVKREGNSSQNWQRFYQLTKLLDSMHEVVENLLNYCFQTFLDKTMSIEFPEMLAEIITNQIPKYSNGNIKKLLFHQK

COc1ccc(/C=C/c2cc(OC)cc(=O)o2)cc1
active: Potency [6] 1.88 µM
inactive: Potency [1] | outcome [2] | Potency [3] | Potency [4] | outcome [5] | Potency [7]

COc1cc(/C=C/c2ccccc2)oc(=O)c1
-19.2%: max response [10]
inactive: Potency [3] | activation [8] 1.13% | Potency [9] | Potency [11] | outcome [12] | Potency [7]

CC1=C2[C@H](/C=C(\C)C(=O)O)CC[C@@H](C)[C@H]2CC1
inactive: Potency [1] | Potency [13] | outcome [5] | Potency [9] | outcome [14] | outcome [15]

O=C(O)c1ccccc1
inactive: Potency [1] | Potency [13] | Potency [4] | outcome [12] | outcome [17] | Potency [6] | outcome [14] | outcome [15]
-9.66%: max response [16]

C=CC(C)(CCC=C(C)C)OC(C)=O (centres undefined)
inactive: Potency [4] | outcome [5] | Potency [9] | Potency [11] | outcome [12] | outcome [17] | Potency [6] | outcome [15]
-5.34%: max response [16]
-1.31%: max response [10]

C=C(C)C1CC=C(C)C(O)C1 (centres undefined)
-1.36%: max response [16]
inactive: Potency [1] | Potency [13] | outcome [2] | Potency [3] | Potency [4] | activation [8] 0.682% | Potency [9] | outcome [12] | outcome [17] | Potency [7] | outcome [14] | outcome [15]

CCCCCCCCCCCCCC(=O)O
inactive: Potency [13] | outcome [2] | Potency [4] | outcome [5] | activation [8] -3.49% and -3.58% | Potency [9] | outcome [12] | outcome [17] | Potency [6] | Potency [7] | outcome [14] | outcome [15]
12.8% and -5.45%: max response [16]

CN(C)c1nc(-c2cccc(NS(C)(=O)=O)c2)nc2ccccc12
active: Potency [18] 501 nM

O=c1cnc2cnc(N3CCOCC3)nc2n1Cc1cccs1
active: Potency [18] 2510 nM
inactive: Potency [19]

CN(C)c1ccc(-c2cncnc2NCCc2cnc[nH]2)cc1
inactive: Potency [19]
active: Potency [18] 1260 nM | Potency [20] 79.4 nM

C=CCc1ccc(OC)c(OC)c1
-12.6% and 4.43%: max response [16]
33.5 µM (active) and inactive: Potency [6]
inactive: Potency [1] | Potency [13] | outcome [5] | activation [8] -12.3% | Potency [9] | Potency [11] | outcome [12] | outcome [17] | Potency [7] | outcome [14] | outcome [15]
10.2% and -6.71%: max response [10]

CNc1ncncc1-c1ccccc1CN(C)C
inactive: Potency [19] | Potency [20]

CCCCCCCCCCCC(=O)O
12.5%: max response [10]
inactive: Potency [1] | Potency [13] | outcome [2] | Potency [3] | Potency [11] | Potency [6] | Potency [7] | outcome [14]

CN(C)C(=O)c1ccc(-c2ccc3ncnc(Nc4ccc(F)cc4)c3c2)cc1
active: Potency [18] 20000 nM
inactive: Potency [19]

O=c1cc(-c2ccc(O)c(O)c2)oc2cc(O[C@@H]3O[C@@H](CO)[C@@H](O)[C@@H](O)[C@H]3O)cc(O)c12
inactive: Potency [20]
active: Potency [18] 39800 nM

CN1CCN(c2nc(-c3ccoc3)nc3ccccc23)CC1
active: Potency [18] 1260 nM

COc1cccc(Cn2c(=O)cnc3cnc(N(C)C)nc32)c1
active: Potency [18] 6310 nM | Potency [20] 2510 nM

COc1ccc2[nH]cc(CCNc3nc(-c4c(C)noc4C)nc4ccccc34)c2c1
inactive: Potency [19]
